From PubChem
Shown are actives, neighbours in structure and some others; about 3.6% of the full set was active somewhere.
Pf apPOL block – Pf-apPOL DNA polymerase inhibition; AID 1794808; inhibition, % at 10 µM; actives 0.25% (n = 210,000); Recombinant Pf-apPOL, molecular beacon fluorescence, 1.5 h
mHTT CaM bind – mHTT-calmodulin interaction abrogation; actives 3.6% (n = 190,000); inhibition, % at 15 µM; AlphaScreen His-mHTT/GST-CaM binding, luminescence; P42858;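 further: 0% = both proteins with DMSO and 100% = one protein alone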
Active calls of the source: *; . = no result given. No stated cut-off is given here; in the data, active means inhibition above about 50%; inactive means the rest.

SMILES	Pf apPOL block	mHTT CaM bind
COc1cc(OC)c(NC(=O)C2CCCN(c3nccc4sccc34)C2)cc1Cl (stereo not drawn)	-5	45
FC(F)(F)c1cccc(Cc2cccc(C(F)(F)F)c2)c1	0	.
N#Cc1ccc(C(=O)N2CCCC(c3ccnc(Nc4ccccc4F)n3)C2)cc1 (stereo not drawn)	0	0
O=S(=O)(c1ccc(-c2csc(=Nc3ccc(Cl)cc3)n2CCCO)cc1)N1CCCC1	-12	55*
COc1cccc(CCC(=O)N2CC3CN(S(=O)(=O)c4ccc(C)cc4)CC(C2)O3)c1	-5	14
O=C1CSC(c2ccc([N+](=O)[O-])cc2)N1c1ccc(Oc2ccccc2)cc1 (stereo not drawn)	-2	75*
COc1ccc(OC)c(NC(=O)N2CCC3(CC2)Nc2ccccc2-n2cccc23)c1	9	54*
O=C(NCc1cccc(Cl)c1)C1CCN(c2ncnc3c2nc2n3CCCCC2)CC1	-2	5
COc1nccc(N2CCC(CC(=O)NCc3cc(F)ccc3F)CC2)n1	-4	-1
CC1CCC(C(C)C)C(OCC(O)CN2CCN(C)CC2)C1 (stereo not drawn)	-5	5
Cc1c(O)ccc2c(=O)c(-c3ccc4c(c3)OCCO4)coc12	-4	2
Cc1ccc(C(=O)NCC2COC3(CCCC3)O2)cc1[N+](=O)[O-] (stereo not drawn)	3	16
O=C(c1c[nH]c2ccccc12)N1CC(C(=O)N2CCN(c3ccccn3)CC2)C1	-3	-5
Cc1nn(CC(=O)N(C)c2ccc(OC(F)(F)F)cc2)c(C)c1[N+](=O)[O-]	1	5
COc1ccccc1Nc1nc(-c2ccc(OC)c(OC)c2)cs1	-2	41
NS(=O)(=O)c1ccc2c(c1)C1C=CCC1C(c1ccc(Cl)cc1Cl)N2 (stereo not drawn)	-2	79*
CCSc1nnc(NC(=O)c2ccc(N3CCCC3)nn2)s1	-6	26
N=c1oc2ccc(Cl)cc2cc1-c1nc(-c2cc3ccccc3oc2=O)cs1	0	7
O=C1CC2(CCN(C(=O)Cc3cccs3)CC2)Oc2ccccc21	7	2
COc1ccc(C)cc1N(CC(=O)Nc1cccc(Br)c1)S(C)(=O)=O	-4	41
Cc1ccc(NC(=O)Cc2nc(-c3ccccn3)n[nH]2)cc1C	-15	96*
Cc1ccc2n1CCN(C(=O)Nc1cccc(C(F)(F)F)c1)C2C(C)C (stereo not drawn)	-3	74*
C=CCn1cnc2c1c(=O)n(C(C)C)c(=O)n2-c1cccc(F)c1	-1	2
Clc1ccc2c(c1)C1C=CCC1C(c1cccc3ccccc13)N2 (stereo not drawn)	.	65*
Cc1ccc(C)c(NCc2ccncc2)c1	3	2
SMILES	Pf apPOL block	mHTT CaM bind
CN(c1cc2c(c3c1ccn3C)C1CCC2O1)C1CCCCC1 (stereo not drawn)	-1	59*
O=C(c1ccccc1)N1CCC2(CC1)NC(=O)N(Cc1ccccc1Cl)C2=O	-3	9
O=C(c1ccc2c(c1)C1C=CCC1C(c1ccc([N+](=O)[O-])cc1)N2)N1CCCCCC1 (stereo not drawn)	-2	96*
CC(C)=NN=C1N=C(c2ccc(Cl)cc2)CS1	-6	.
Cc1nnc(N2C(=O)C(O)=C(C(=O)c3ccco3)C2c2ccc(Cl)cc2)s1 (stereo not drawn)	-2	78*
Cc1noc(-c2cccn3c(=O)n(Cc4noc(-c5ccccc5C)n4)nc23)n1	-9	44
C=CCn1c(N=Cc2ccc(Cl)cc2)nc2ccccc21	0	1
CCN1CCN(C(=O)C2c3cc(OC)c(OC)cc3C(=O)N(C)C2c2cccnc2)CC1 (stereo not drawn)	-10	4
COc1ccc(NC(=O)N2CCCC2c2ccc(Cl)cc2)c(OC)c1 (stereo not drawn)	-4	5
O=C(c1ccoc1)N1CCC(Oc2cc(N3CCOCC3)ncn2)C1 (stereo not drawn)	-3	-3
CC(=O)N1CCN(C(=O)c2c(C(C)C)nn(-c3ccc(F)cc3)c2C(C)C)CC1	-3	8
Cc1ccc(O)c(NC(=O)c2nn3c(c2Cl)NC(c2cccs2)CC3C(F)(F)F)c1 (stereo not drawn)	2	55*
COc1ccc(C2CC(=O)C3=C(C2)Nc2ncnn2C3c2cccc(F)c2)cc1 (stereo not drawn)	-2	-3
CCc1ccc(S(=O)(=O)N2CCC(CN3CCC(C)CC3)CC2)cc1	-3	-9
O=C1OC(c2cccc([N+](=O)[O-])c2)=N/C1=C\c1ccc(F)cc1	0	-2
Cc1nc(-c2nnc(NC(=O)CCSc3ccccc3)o2)cs1	8	12
O=C(C1CC1)N1CCc2sc(S(=O)(=O)Nc3ccc(F)cc3Cl)cc2C1	-7	9
Cc1nc(-c2nnc(NC(=O)Cc3ccc4c(c3)OCO4)o2)cs1	6	43
O=C(CN1CCc2ccccc2C1C(=O)N1CCCC1)N1CCN(C2CCCCC2)CC1 (stereo not drawn)	0	9
Cc1cccc(N(C)C(=O)CN(C)S(=O)(=O)c2ccc3[nH]c4c(c3c2)CCCC4)c1	-4	62*
O=C1CSC(c2ccc3c(c2)OCO3)N1c1ccc(Oc2ccccc2)cc1 (stereo not drawn)	-1	100*
OCc1cc(-c2ccc(Cl)c(Cl)c2)no1	-2	.
CCCn1c(C2CCN(S(=O)(=O)c3cccc4nsnc34)C2)nc2cccnc21 (stereo not drawn)	-7	-4
COc1cccc2c1OC1(CCC(C)CC1)N1N=C(c3ccc(C)o3)CC21 (stereo not drawn)	-15	85*
CCC(Sc1nc2ccccc2o1)C(=O)Nc1nnc(C)s1 (stereo not drawn)	85*	0
SMILES	Pf apPOL block	mHTT CaM bind
CCOc1ccc(/C=C2N=C(/C=C/c3ccc(Cl)cc3)OC\2=O)cc1	0	11
CC(=O)Nc1ccc(C(=O)NCc2ccc(F)c(Cl)c2)c(N2CCOCC2)c1	-3	28
CC1CC(C)CN(c2cc(NCCCC(=O)O)c3c4c(onc24)-c2ccccc2C3=O)C1 (stereo not drawn)	0	65*
COc1cc(OC)cc(-c2nc3n(n2)C(c2ccc(F)cc2)C2=C(CCCC2=O)N3)c1 (stereo not drawn)	2	57*
Cc1ccc(-c2nc3sccn3c2NC(=O)c2ccc(Cl)cc2)cc1	-4	58*
COc1c(C(=O)N2CCN(c3ccccc3F)CC2)sc2cccc(F)c12	1	13
CCN(CC1CC(c2cccc(F)c2)=NO1)C(=O)NC(C)(C)C (stereo not drawn)	-8	-1
Cc1noc(NS(=O)(=O)c2ccc(NC(=O)/C(C#N)=C/c3ccccc3)cc2)c1C	0	7
Cn1c(=O)n(C)c2cc(/C=C(\C#N)c3nc4ncc(Br)cc4[nH]3)ccc21	6	10
COc1ccc(NC(=O)c2cccnc2)cc1	-8	-2
Cc1ccc(-c2cncc(C(=O)Nc3ccc4c(c3)OCCO4)c2)cc1	-3	54*
CCOC(=O)CCCN1C(=O)C(=Cc2ccc3c(c2)OCO3)SC1=S	-6	14
